Source: the supplement of paper PMC8728848
This is one part of a sample in which the strongest signals are shown more often than they occur.

Columns and labels:
Assay in all cases: glycan array binding signal (z-score within array); higher = stronger binding
Conditions in all cases: glycan notation: IUPAC condensed, linker removed
[1] = target: Fuc(a1-2)Gal(b1-3)GalNAc(a1-3)[Fuc(a1-2)]Gal(b1-4)GlcNAc
Summary of the method: (§1)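 From the Consortium for Functional Glycomics database, 3228 arrays were curated, keeping only those whose protein sequence was available. Binding is given as a within-array Z-score averaged across arrays sharing a protein sequence and across linkers. Negative Z-scores can be read as non-binding.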

[2] = target: Fuc(a1-2)Gal(b1-3)[Fuc(a1-4)]GlcNAc
Summary of the method: as §1

Fuc(a1-2)Gal(b1-4)Glc = target: Fuc(a1-2)Gal(b1-4)Glc
Summary of the method: as §1

[3] = target: Fuc(a1-2)Gal(b1-4)GlcNAc(b1-2)[Fuc(a1-2)Gal(b1-4)GlcNAc(b1-4)]Man(a1-3)[Fuc(a1-2)Gal(b1-4)GlcNAc(b1-2)Man(a1-6)]Man(b1-4)GlcNAc(b1-4)GlcNAc
Summary of the method: as §1

Fuc(a1-2)[Gal(a1-3)]Gal = target: Fuc(a1-2)[Gal(a1-3)]Gal
Summary of the method: as §1

[4] = target: Fuc(a1-2)[Gal(a1-3)]Gal(b1-3)GlcNAc(b1-2)Man(a1-3)[Fuc(a1-2)[Gal(a1-3)]Gal(b1-3)GlcNAc(b1-2)Man(a1-6)]Man(b1-4)GlcNAc(b1-4)GlcNAc
Summary of the method: as §1

[5] = target: Fuc(a1-2)[GalNAc(a1-3)]Gal(b1-4)[Fuc(a1-3)]GlcNAc(b1-3)GalNAc
Summary of the method: as §1

[6] = target: Fuc(a1-2)[GalNAc(a1-4)]Gal(b1-4)GlcNAc
Summary of the method: as §1

[7] = target: Fuc(a1-3)[Gal(b1-4)]GlcNAc(b1-2)Man(a1-3)[Fuc(a1-3)[Gal(b1-4)]GlcNAc(b1-2)Man(a1-6)]Man(b1-4)GlcNAc(b1-4)[Fuc(a1-6)]GlcNAc
Summary of the method: as §1

[8] = target: Fuc(a1-3)[Gal3S(b1-4)]GlcNAc6S
Summary of the method: as §1

Gal(a1-2)Gal = target: Gal(a1-2)Gal
Summary of the method: as §1

Gal(a1-3)Gal(b1-4)Glc = target: Gal(a1-3)Gal(b1-4)Glc
Summary of the method: as §1

[9] = target: Gal(a1-3)Gal(b1-4)GlcNAc(b1-2)Man
Summary of the method: as §1

[10] = target: Gal(a1-3)Gal(b1-4)GlcNAc(b1-2)Man(a1-3)[Gal(a1-3)Gal(b1-4)GlcNAc(b1-2)Man(a1-6)]Man(b1-4)GlcNAc(b1-4)GlcNAc
Summary of the method: as §1

[11] = target: Gal(a1-3)[Gal(a1-4)]Gal(b1-4)GlcNAc
Summary of the method: as §1

[12] = target: Gal(a1-4)Gal(b1-4)GlcNAc(b1-2)Man(a1-3)[Gal(a1-4)Gal(b1-4)GlcNAc(b1-2)Man(a1-6)]Man(b1-4)GlcNAc(b1-4)GlcNAc
Summary of the method: as §1

[13] = target: Gal(b1-3)GalNAc(a1-3)[Fuc(a1-2)]Gal(b1-4)GlcNAc
Summary of the method: as §1

[14] = target: Gal(b1-3)GlcNAc(b1-3)Gal(b1-3)GlcNAc
Summary of the method: as §1

[15] = target: Gal(b1-3)GlcNAc(b1-3)Gal(b1-4)GlcNAc(b1-6)[Gal(b1-3)GlcNAc(b1-3)]Gal(b1-4)Glc
Summary of the method: as §1

[16] = target: Gal(b1-3)GlcNAc(b1-6)Gal(b1-4)GlcNAc
Summary of the method: as §1

[17] = target: Gal(b1-3)[Fuc(a1-4)]GlcNAc
Summary of the method: as §1

[18] = target: Gal(b1-4)GalNAc(a1-3)[Fuc(a1-2)]Gal(b1-4)GlcNAc
Summary of the method: as §1

[19] = target: Gal(b1-4)GlcNAc(b1-2)Man(a1-3)Man(b1-4)GlcNAc(b1-4)GlcNAc
Summary of the method: as §1

[20] = target: Gal(b1-4)GlcNAc(b1-2)Man(a1-3)[GlcNAc(b1-4)][Gal(b1-4)GlcNAc(b1-2)Man(a1-6)]Man(b1-4)GlcNAc(b1-4)GlcNAc
Summary of the method: as §1

[21] = target: Gal(b1-4)GlcNAc(b1-3)Gal(b1-4)GlcNAc(b1-3)Gal(b1-4)GlcNAc(b1-3)Gal(b1-4)GlcNAc(b1-2)Man(a1-3)[Gal(b1-4)GlcNAc(b1-3)Gal(b1-4)GlcNAc(b1-3)Gal(b1-4)GlcNAc(b1-3)Gal(b1-4)GlcNAc(b1-2)Man(a1-6)]Man(b1-4)GlcNAc(b1-4)GlcNAc
Summary of the method: as §1

[22] = target: Gal(b1-4)GlcNAc(b1-3)[Fuc(a1-3)GlcNAc(b1-6)]Gal(b1-4)Glc
Summary of the method: as §1

B1: PX9961KLbvu-535-38-535 (Bacteroides vulgatus) (protein)
chain: DKAYTDAESYTKGLHKIYSVWALSGQDGSSSSDISGLDAGNTALLRCWWTLQEQPTDEMKNAWNDAWCTEVNYMTWTTNKVEPIEGVYQRCMYIVALVNEFLKNIPNAPESIDKESYIAQARFNRAFAYYVLMDMFALPPFITEKNYSIEPAPLSREDLFNWIEAELNEIKPNLPSPRSEYGVADQAVASALLARMYLNAEIYTGKARYTECINACNEVIKAGYQLADNYADLFKADNGENPDTKKEIIYPIIFDGDKTQSWGMAAIIIGARGAEDKDVLLAHSGVDQGWAGFRATSNLVHLFDFQNDEEPKASEIQDKRGIFYDKGRSIDITSSVSGTFETEGWSVFKFSNLNSNGQPGKNTLWVDTDFPMFRLGDIYLMYAEAVARGGEGSKASAVEYINALRKRAYGDDKHNISENWLEENNFRNLLDERGRELYWEGIRRTDLVRFDLLTSGSYTWDFKGGINTGVGVNKRYNVYPIPVTDLTVNGNLQQNEGY
In the case of B1, the “glycan array binding signal (z-score)” value [1] is reported as -0.462, the “glycan array binding signal (z-score)” value [2] is reported as -0.042 and the “glycan array binding signal (z-score)” value (Fuc(a1-2)Gal(b1-4)Glc) is reported as -0.031. The “glycan array binding signal (z-score)” value [3] was 2.87, the “glycan array binding signal (z-score)” value (Fuc(a1-2)[Gal(a1-3)]Gal) was 1.72 and the “glycan array binding signal (z-score)” value [4] was 0.16. The “glycan array binding signal (z-score)” value [5] was -0.162, the “glycan array binding signal (z-score)” value [6] was -0.165 and the “glycan array binding signal (z-score)” value [7] was -0.392. For the same binder, the “glycan array binding signal (z-score)” value [8] was -0.054, the “glycan array binding signal (z-score)” value (Gal(a1-2)Gal) was -0.938 and the “glycan array binding signal (z-score)” value (Gal(a1-3)Gal(b1-4)Glc) was -0.366. The “glycan array binding signal (z-score)” value [9] was -0.783, the “glycan array binding signal (z-score)” value [10] was -0.391 and the “glycan array binding signal (z-score)” value [11] was 2.6. The “glycan array binding signal (z-score)” value [12] was 2.35, the “glycan array binding signal (z-score)” value [13] was -0.06 and the “glycan array binding signal (z-score)” value [14] was -0.549. The “glycan array binding signal (z-score)” value [15] was -0.446, the “glycan array binding signal (z-score)” value [16] was -0.398 and the “glycan array binding signal (z-score)” value [17] was -0.123. For the same binder, the “glycan array binding signal (z-score)” value [18] was -0.291, the “glycan array binding signal (z-score)” value [19] was 0.158 and the “glycan array binding signal (z-score)” value [20] was -0.249. The “glycan array binding signal (z-score)” value [21] was 1.57 and the “glycan array binding signal (z-score)” value [22] was -0.046.
